# Assay results from PubChem BioAssay (Tox21).
# Results filed as inconclusive are left out. A call without a number means that no potency is given here. Active and inactive are the calls of the source. Unless noted, the call rests on the fitted dose curve; in most records, active means well fitted curve in the direction sought with a large enough effect in the repeat runs; inconclusive means weak or mixed curves; inactive means no such curve, though single readings can be large; an effect the other way counts as inactive or inconclusive.
# Tests used:
# [1] = qHTS assay to identify aromatase inhibitors - cell viability counter screen (AID 743084); settings: MCF-7 aro ERE viability, CellTiter-Fluor, 24 h; series mostly up to 70.3 µM;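 further: cells stimulated with testosterone during compound exposure; nearly all actives have a fitted effect of over 55% in size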
# [2] = target: Aryl hydrocarbon receptor (Homo sapiens) (UniProt P35869); test: qHTS assay to identify small molecule that activate the aryl hydrocarbon receptor (AhR) signaling pathway (AID 743085); settings: HepG2 AhR-luc (HG2L7.5c1), luciferase, 24 h; series mostly up to 70.3 µM; further: nearly all actives have a fitted effect of over 15% in size; further: potency means the concentration at half of the fitted maximal effect;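 on activation: HG2L7.5c1 human HepG2 liver cells with stably integrated DRE-driven firefly reporter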
# How it was run: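 Luminescence (ONE-Glo) from a dioxin-responsive-element luciferase reporter in HG2L7.5c1 HepG2 cells after 24 hr compound exposure at 37C; viability measured by CellTiter-Fluor fluorescence beforehand.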
# [3] = qHTS assay to identify small molecule that activate the aryl hydrocarbon receptor (AhR) signaling pathway - cell viability counter screen (AID 743086); settings: HepG2-AhR-luc viability, CellTiter-Fluor, 24 h; series mostly up to 70.3 µM;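 further: HepG2 liver cells carrying the AhR DRE luciferase reporter; nearly all actives have a fitted effect of over 45% in size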
# How it was run: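 HepG2-AhR-luc (HG2L7.5c1) cells, 4000/well, were preincubated 5 h at 37C, exposed to compound in qHTS format for 24 hr at 37C, then given CellTiter-Fluor for 30 min; viability was read as fluorescence in the reporter wells.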
# [4] = target: Peroxisome proliferator-activated receptor gamma (Homo sapiens) (UniProt P37231); test: qHTS assay to identify small molecule agonists of the peroxisome proliferator-activated receptor gamma (PPARg) signaling pathway (AID 743094; active means well fitted activation curve with a large enough effect in the signal ratio in the repeat runs, not every such curve was filed as active; the % refers to the signal ratio); settings: HEK293H PPARg-UAS-bla, beta-lactamase FRET ratio, 17 h; series mostly up to 57 µM
# How it was run: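 Compounds dissolved in DMSO were added to PPARg UAS-bla HEK293H cells for 17 h at 37C, and reporter expression was quantified by fluorescence intensity after 1 h with LiveBLAzer B/G FRET substrate.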
# [5] = target: Peroxisome proliferator-activated receptor gamma (Homo sapiens) (UniProt P37231); test: qHTS assay to identify small molecule antagonists of the peroxisome proliferator-activated receptor gamma (PPARg) signaling pathway (AID 743191; calls by dose curve; further: nearly all actives have a fitted effect of over 30% in size); settings: HEK293H PPARg-UAS-bla, beta-lactamase ratio, antagonist, 17 h; series mostly up to 62.6 µM
# How it was run: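 GeneBLAzer PPARg UAS-bla HEK293H cells carrying a UAS-driven beta-lactamase reporter were plated at 3000 cells/well, preincubated 5 h at 37C, then given compound for 17 h at 37C; LiveBLAzer B/G FRET substrate was read after 1 h at room temperature.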
# [6] = qHTS assay to identify small molecule antagonists of the peroxisome proliferator-activated receptor gamma (PPARg) signaling pathway - cell viability counter screen (AID 743194); settings: PPARg-bla HEK293H viability, CellTiter-Glo luminescence, 17 h, co-treated with 50 nM rosiglitazone; series mostly up to 62.6 µM; further: nearly all actives have a fitted effect of over 55% in size
# How it was run: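 PPARg-UAS-bla HEK293H cells were plated, rested 5 h at 37 C, then treated with compounds plus rosiglitazone (50 nM final) for 17 h at 37 C; viability was then read by CellTiter-Glo luminescence after 30 min at room temperature.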
# [7] = qHTS assay for small molecule agonists of the antioxidant response element (ARE) signaling pathway (AID 743202; active means well fitted activation curve with a large enough effect in the signal ratio in the repeat runs, not every such curve was filed as active; the % refers to the signal ratio); settings: HepG2 ARE-bla reporter, beta-lactamase FRET, 16 h; series mostly up to 73.3 µM
# How it was run: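 Compounds delivered in DMSO to ARE-bla HepG2 cells (2,000 cells/well, pre-incubated 5 h) and left 16 h at 37 C. LiveBLAzer B/G FRET substrate then added for 2 h at RT before fluorescence reading.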
# [8] = qHTS assay for small molecule agonists of the antioxidant response element (ARE) signaling pathway - cell viability counter screen (AID 743203; calls by dose curve; further: nearly all actives have a fitted effect of over 55% in size); settings: ARE-bla HepG2 viability, CellTiter-Glo luminescence, 16 h; series mostly up to 73.3 µM
# How it was run: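 Following 16 hrs of compound treatment at 37C, HepG2 cells with an ARE-controlled beta-lactamase gene were lysed with CellTiter-Glo. Luminescence was read after 30 min at room temperature.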
# [9] = qHTS assay for small molecule activators of the heat shock response signaling pathway (AID 743210; active means well fitted activation curve with a large enough effect in the signal ratio in the repeat runs, with a control signal flat, not every such curve was filed as active; the % refers to the signal ratio;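 further: HeLa cells with beta-lactamase reporter driven by heat shock elements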); settings: HeLa HSE-bla reporter, beta-lactamase ratio, 5 h; series mostly up to 62.6 µM
# How it was run: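 Reporter gene assay: HeLa cells stably bearing an HSE-bla construct, compound treatment 5 h at 37 C, LiveBLAzer substrate 2.5 h at RT, fluorescence intensity.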
# [10] = qHTS assay to identify small molecule agonists of the peroxisome proliferator-activated receptor delta (PPARd) signaling pathway - cell viability counter screen (AID 743211); settings: PPARd-bla HEK293H viability, CellTiter-Glo luminescence, 17 h; series mostly up to 62.6 µM; further: nearly all actives have a fitted effect of over 55% in size
# How it was run: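 Viability was measured as CellTiter-Glo luminescence (30 min, room temperature) in the same wells as the beta-lactamase readout. GeneBLAzer PPARd UAS-bla HEK293H cells received compound after 5 h plating and were incubated 17 h at 37 C.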
# [11] = qHTS assay to identify small molecule antagonists of the peroxisome proliferator-activated receptor delta (PPARd) signaling pathway - cell viability counter screen (AID 743213); settings: PPARd-bla HEK293H viability, CellTiter-Glo luminescence, 17 h; series mostly up to 62 µM; further: nearly all actives have a fitted effect of over 50% in size
# How it was run: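 Luminescence from CellTiter-Glo, added after the bla read and incubated 30 min at room temperature, gives viability of HEK293H PPARd-bla cells exposed to compounds for 17 h at 37 C with 300 nM L165041.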
# [12] = qHTS assay to identify small molecule antagonists of the farnesoid-X-receptor (FXR) signaling pathway - cell viability counter screen (AID 743221; active means well fitted cell-killing curve with a large enough effect in the repeat runs, not every such curve was filed as active; further: nearly all actives have a fitted effect of over 50% in size); settings: FXR-bla HEK293T viability, CellTiter-Glo luminescence, 16 h; series mostly up to 62.6 µM
# How it was run: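 Cytotoxicity counter screen run in the FXR-bla reporter wells: HEK 293T cells exposed to compound with 50 uM (final) chenodeoxycholic acid for 16 h, 37 C, then viability measured by CellTiter-Glo luminescence after 30 min, room temperature.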
# [13] = target: Vitamin D3 receptor (Homo sapiens) (UniProt P11473); test: qHTS assay to identify small molecule agonists of the vitamin D receptor (VDR) signaling pathway (AID 743222; calls by dose curve); settings: HEK293T VDR-UAS-bla, beta-lactamase FRET ratio, 16 h; series mostly up to 63.5 µM
# How it was run: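 In VDR-bla cells, compound-induced beta-lactamase expression is quantified by FRET substrate fluorescence. Treatment lasts 16 h at 37C; substrate develops 2 h at room temperature.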
# [14] = qHTS assay for small molecule activators of the heat shock response signaling pathway - cell viability counter screen (AID 743209); settings: HSE-bla HeLa viability, CellTiter-Glo luminescence, 5 h; series mostly up to 62.6 µM; further: nearly all actives have a fitted effect of over 50% in size
# How it was run: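 Readout: CellTiter-Glo luminescence, 30 min at room temperature. System: HSE-bla HeLa cells, 1500/well, plated overnight. Treatment: compounds in DMSO, 5 h at 37 C.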
# [15] = target: Peroxisome proliferator-activated receptor delta (Homo sapiens) (UniProt Q03181); test: qHTS assay to identify small molecule agonists of the peroxisome proliferator-activated receptor delta (PPARd) signaling pathway (AID 743212; calls by dose curve); settings: HEK293H PPARd-UAS-bla, beta-lactamase FRET ratio, 17 h; series mostly up to 62.6 µM
# How it was run: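 A PPARd-bla HEK293H line with beta-lactamase under an Upstream Activator Sequence is treated with compounds at 37 C. Substrate loading for 2 h at room temperature precedes the fluorescence measurement.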
# [16] = qHTS assay to identify small molecule agonists of the farnesoid-X-receptor (FXR) signaling pathway - cell viability counter screen (AID 743218); settings: FXR-bla HEK293T viability, CellTiter-Glo luminescence, 16 h; series mostly up to 62.6 µM; further: nearly all actives have a fitted effect of over 45% in size
# How it was run: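 Parallel cytotoxicity test: compound-treated (16 h, 37 C) HEK 293T FXR-bla reporter cells were lysed with CellTiter-Glo and luminescence recorded.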
# [17] = target: Vitamin D3 receptor (Homo sapiens) (UniProt P11473); test: qHTS assay to identify small molecule antagonists of the vitamin D receptor (VDR) signaling pathway (AID 743223; active means well fitted inhibition curve with a large enough effect in the signal ratio in the repeat runs, not every such curve was filed as active; the % refers to the signal ratio); settings: VDR-UAS-bla HEK293T, beta-lactamase FRET ratio, 16 h; series mostly up to 61 µM
# How it was run: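 Antagonist mode: compound added to VDR-bla cells alongside agonist 1alpha,25-dihydroxyvitamin D3 (3 nM final), incubation 16 h at 37C. Read-out is LiveBLAzer FRET fluorescence, 2 h at room temperature.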
# [18] = target: Peroxisome proliferator-activated receptor delta (Homo sapiens) (UniProt Q03181); test: qHTS assay to identify small molecule antagonists of the peroxisome proliferator-activated receptor delta (PPARd) signaling pathway (AID 743215; active means well fitted inhibition curve with a large enough effect in the signal ratio in the repeat runs, not every such curve was filed as active; the % refers to the signal ratio;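 further: cells stimulated with agonist L165041 at 300 nM final during compound exposure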); settings: HEK293H PPARd-UAS-bla, beta-lactamase FRET ratio, antagonist, 17 h; series mostly up to 62 µM
# How it was run: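 HEK293H UAS-bla, PPARd; agonist L165041 300 nM final with cpd in DMSO; 37 C 17 h; FRET substrate, RT 2 h; fluorescence intensity.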
# [19] = target: Bile acid receptor (Homo sapiens) (UniProt Q96RI1); test: qHTS assay to identify small molecule antagonists of the farnesoid-X-receptor (FXR) signaling pathway (AID 743217; active means well fitted inhibition curve with a large enough effect in the signal ratio in the repeat runs, not every such curve was filed as active; the % refers to the signal ratio); settings: HEK293T FXR-UAS-bla, beta-lactamase ratio, CDCA-stimulated, 16 h; series mostly up to 62.6 µM
# How it was run: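 GeneBLAzer FXR-UAS-bla HEK 293T, CDCA-stimulated (50 uM final). Compound treatment 16 h, 37 °C. Detection: beta-lactamase cleavage of B/G FRET substrate, fluorescence.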
# [20] = target: Bile acid receptor (Homo sapiens) (UniProt Q96RI1); test: qHTS assay to identify small molecule agonists of the farnesoid-X-receptor (FXR) signaling pathway (AID 743220; active means well fitted activation curve with a large enough effect in the signal ratio in the repeat runs, not every such curve was filed as active; the % refers to the signal ratio); settings: HEK293T FXR-UAS-bla, beta-lactamase FRET ratio, 16 h; series mostly up to 62.6 µM
# How it was run: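 Beta-lactamase reporter under UAS control in GeneBLAzer FXR HEK 293T cells (5000/well) measured with LiveBLAzer FRET substrate after 2 h at room temperature. Compound exposure lasted 16 h at 37C.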
# Peroxisome proliferator-activated receptor gamma (Homo sapiens), sequence (P37231 whole entry, looked up): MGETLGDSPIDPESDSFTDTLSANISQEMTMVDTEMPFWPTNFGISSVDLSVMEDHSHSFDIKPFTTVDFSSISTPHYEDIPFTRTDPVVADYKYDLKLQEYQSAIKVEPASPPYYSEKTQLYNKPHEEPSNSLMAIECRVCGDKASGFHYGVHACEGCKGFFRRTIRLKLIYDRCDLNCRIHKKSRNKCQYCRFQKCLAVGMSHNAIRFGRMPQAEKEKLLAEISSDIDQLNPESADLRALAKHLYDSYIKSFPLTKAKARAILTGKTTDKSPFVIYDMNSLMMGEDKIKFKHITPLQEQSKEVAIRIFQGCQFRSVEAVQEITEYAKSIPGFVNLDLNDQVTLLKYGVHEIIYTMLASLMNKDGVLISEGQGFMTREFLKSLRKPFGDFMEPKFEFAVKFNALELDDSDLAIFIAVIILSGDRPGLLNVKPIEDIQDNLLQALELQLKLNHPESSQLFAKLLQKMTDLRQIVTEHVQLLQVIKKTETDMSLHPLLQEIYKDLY
# Aryl hydrocarbon receptor (Homo sapiens), sequence (P35869 whole entry, looked up): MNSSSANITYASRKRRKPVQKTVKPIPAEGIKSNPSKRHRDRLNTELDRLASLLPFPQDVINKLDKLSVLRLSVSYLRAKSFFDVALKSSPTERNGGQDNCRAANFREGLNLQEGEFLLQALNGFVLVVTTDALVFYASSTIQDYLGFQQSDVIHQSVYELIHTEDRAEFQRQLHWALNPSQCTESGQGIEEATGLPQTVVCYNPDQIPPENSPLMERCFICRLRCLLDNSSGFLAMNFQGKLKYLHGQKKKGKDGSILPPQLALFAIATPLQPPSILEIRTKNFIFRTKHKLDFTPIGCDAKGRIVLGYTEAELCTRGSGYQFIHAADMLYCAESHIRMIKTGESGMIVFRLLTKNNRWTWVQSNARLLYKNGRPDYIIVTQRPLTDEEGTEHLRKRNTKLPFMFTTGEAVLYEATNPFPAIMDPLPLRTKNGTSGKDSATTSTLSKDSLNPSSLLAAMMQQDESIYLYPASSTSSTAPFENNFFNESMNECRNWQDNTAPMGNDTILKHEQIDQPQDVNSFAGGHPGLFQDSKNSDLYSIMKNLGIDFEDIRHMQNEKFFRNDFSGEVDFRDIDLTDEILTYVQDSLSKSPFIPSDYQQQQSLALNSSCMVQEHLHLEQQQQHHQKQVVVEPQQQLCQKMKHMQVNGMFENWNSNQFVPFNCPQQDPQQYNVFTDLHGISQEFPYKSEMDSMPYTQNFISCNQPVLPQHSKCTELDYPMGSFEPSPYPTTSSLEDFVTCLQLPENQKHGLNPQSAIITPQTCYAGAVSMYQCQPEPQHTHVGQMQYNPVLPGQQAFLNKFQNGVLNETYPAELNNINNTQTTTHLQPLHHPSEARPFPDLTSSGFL
# Peroxisome proliferator-activated receptor delta (Homo sapiens), sequence (Q03181 whole entry, looked up): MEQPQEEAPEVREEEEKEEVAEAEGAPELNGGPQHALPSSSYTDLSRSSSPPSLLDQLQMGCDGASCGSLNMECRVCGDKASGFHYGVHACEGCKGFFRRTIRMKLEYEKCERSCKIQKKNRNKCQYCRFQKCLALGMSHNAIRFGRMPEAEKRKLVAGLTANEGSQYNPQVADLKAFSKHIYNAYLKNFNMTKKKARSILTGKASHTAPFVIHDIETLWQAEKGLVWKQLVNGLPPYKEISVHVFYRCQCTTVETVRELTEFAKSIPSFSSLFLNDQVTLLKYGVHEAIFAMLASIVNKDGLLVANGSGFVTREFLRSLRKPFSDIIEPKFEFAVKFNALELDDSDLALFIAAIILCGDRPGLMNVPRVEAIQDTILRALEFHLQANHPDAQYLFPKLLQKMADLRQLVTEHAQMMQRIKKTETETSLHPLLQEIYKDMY
# Vitamin D3 receptor (Homo sapiens), sequence (P11473 whole entry, looked up): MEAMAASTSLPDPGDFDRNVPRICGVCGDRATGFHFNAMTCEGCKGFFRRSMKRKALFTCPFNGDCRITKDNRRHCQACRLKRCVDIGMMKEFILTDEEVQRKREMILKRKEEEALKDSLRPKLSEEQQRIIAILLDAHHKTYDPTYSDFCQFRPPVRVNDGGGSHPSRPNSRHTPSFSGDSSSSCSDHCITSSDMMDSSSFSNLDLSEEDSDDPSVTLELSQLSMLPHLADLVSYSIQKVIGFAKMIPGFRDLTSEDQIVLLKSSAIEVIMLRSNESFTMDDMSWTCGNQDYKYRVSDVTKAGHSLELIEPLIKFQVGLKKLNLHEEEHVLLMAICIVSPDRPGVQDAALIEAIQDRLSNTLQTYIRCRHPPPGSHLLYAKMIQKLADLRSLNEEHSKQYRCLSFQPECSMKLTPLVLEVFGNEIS
# Bile acid receptor (Homo sapiens), sequence (Q96RI1 whole entry, looked up): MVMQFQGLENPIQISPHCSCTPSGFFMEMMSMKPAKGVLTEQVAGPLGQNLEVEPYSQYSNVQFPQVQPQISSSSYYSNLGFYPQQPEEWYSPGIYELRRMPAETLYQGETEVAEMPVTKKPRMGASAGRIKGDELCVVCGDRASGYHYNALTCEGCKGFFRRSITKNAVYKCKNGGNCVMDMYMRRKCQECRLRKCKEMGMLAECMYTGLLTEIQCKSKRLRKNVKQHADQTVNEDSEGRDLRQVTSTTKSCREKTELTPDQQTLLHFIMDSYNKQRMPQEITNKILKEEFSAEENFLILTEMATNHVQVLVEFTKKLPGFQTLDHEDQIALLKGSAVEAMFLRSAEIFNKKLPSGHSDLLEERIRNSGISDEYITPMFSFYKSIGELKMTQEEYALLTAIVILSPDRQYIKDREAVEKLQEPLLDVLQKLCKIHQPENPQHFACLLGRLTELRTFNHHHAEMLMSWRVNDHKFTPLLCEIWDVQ
Compound,Potency [1],Potency [2],Potency [3],Potency [4],outcome [5],outcome [6],Potency [7],outcome [8],outcome [9],outcome [10],outcome [11],outcome [12],outcome [13],Potency [14],outcome [15],outcome [16],outcome [17],outcome [18],outcome [19],outcome [20]
Cc1c(C(=O)c2c[nH]n(C)c2=O)ccc(S(C)(=O)=O)c1C1=NOCC1,inactive,inactive,inactive,inactive,inactive,inactive,inactive,inactive,inactive,inactive,inactive,inactive,inactive,,,,,,,
CC(N)CCCC(C)(C)O (centres undefined),inactive,inactive,inactive,inactive,inactive,inactive,inactive,,inactive,inactive,inactive,inactive,inactive,inactive,inactive,inactive,inactive,,,
CO[C@@]1(NC(=O)Cc2cccs2)C(=O)N2C(C(=O)O)=C(COC(N)=O)CS[C@@H]21,inactive,inactive,inactive,inactive,inactive,inactive,inactive,inactive,,inactive,inactive,inactive,,inactive,,inactive,,,,
CC1=C(C(=O)O)N2C(=O)[C@@H](NC(=O)[C@H](N)C3=CCC=CC3)[C@H]2SC1,inactive,inactive,inactive,inactive,inactive,inactive,inactive,inactive,,inactive,inactive,inactive,inactive,inactive,inactive,,,inactive,,
CC(=O)CCC1=C(C)CCCC1(C)C,inactive,inactive,inactive,inactive,inactive,inactive,inactive,inactive,,inactive,inactive,inactive,inactive,,inactive,,,inactive,,
O=C(O)CCCCCC(=O)O,inactive,inactive,inactive,inactive,inactive,,,inactive,inactive,inactive,inactive,inactive,inactive,inactive,inactive,inactive,,,,
C/C=C(\C)C(=O)OCCc1ccccc1,inactive,inactive,inactive,inactive,,inactive,inactive,inactive,inactive,inactive,inactive,inactive,,inactive,inactive,inactive,,inactive,inactive,
COc1ccc2c(c1)c1c3n2CCN(C)C3=NCC1,inactive,13.3 µM (active),inactive,inactive,inactive,,inactive,inactive,,inactive,inactive,inactive,inactive,inactive,inactive,inactive,inactive,,,
CCCCOC(=O)C(C)O (centres undefined),inactive,inactive,inactive,inactive,inactive,,inactive,inactive,inactive,inactive,inactive,inactive,inactive,,,inactive,inactive,,inactive,inactive
CC(C)c1ccc(C=O)cc1,inactive,inactive,inactive,inactive,inactive,,inactive,inactive,,inactive,inactive,inactive,inactive,inactive,inactive,inactive,,inactive,,
CC(C)C1OCCN1CCOC(=O)NCCCCCCNC(=O)OCCN1CCOC1C(C)C (centres undefined),inactive,inactive,inactive,inactive,inactive,,inactive,inactive,,inactive,inactive,inactive,,inactive,,inactive,,inactive,,
c1ccc(-c2nn[nH]n2)cc1,inactive,inactive,inactive,inactive,inactive,,inactive,inactive,inactive,inactive,inactive,inactive,inactive,,,inactive,,,inactive,inactive
Cn1c(=O)c2[nH]c(Br)nc2n(C)c1=O,inactive,inactive,inactive,inactive,,inactive,inactive,inactive,inactive,inactive,inactive,inactive,inactive,inactive,inactive,inactive,inactive,inactive,,
O=C=NCC1CCCC(CN=C=O)C1 (centres undefined),inactive,inactive,inactive,inactive,inactive,inactive,,inactive,inactive,inactive,inactive,,inactive,,,inactive,inactive,,,
CCC(C)OC(C)CC (centres undefined),inactive,inactive,inactive,inactive,inactive,inactive,,inactive,,inactive,,inactive,inactive,inactive,inactive,inactive,,,,
Cc1c(Cl)cccc1Cl,inactive,inactive,inactive,inactive,inactive,,inactive,inactive,inactive,inactive,,inactive,inactive,inactive,,inactive,inactive,,,
CC1(C)CC(OC(=O)CCCCCCCCC(=O)OC2CC(C)(C)NC(C)(C)C2)CC(C)(C)N1,inactive,inactive,inactive,inactive,inactive,,,inactive,inactive,inactive,inactive,inactive,inactive,,inactive,,,,,
